Screening results (PubChem BioAssay)
SENP8 block-1: blocks the human protease SENP8; Q96LD8; purified SENP8, Z-RLRGG-aminoluciferin cleavage, luminescence; inhibition, % at 10 µM; actives 1.2% (n = 330,000); AID 2540; in the data active = inhibition above about 50%
Target sequence (Q96LD8 whole entry, looked up): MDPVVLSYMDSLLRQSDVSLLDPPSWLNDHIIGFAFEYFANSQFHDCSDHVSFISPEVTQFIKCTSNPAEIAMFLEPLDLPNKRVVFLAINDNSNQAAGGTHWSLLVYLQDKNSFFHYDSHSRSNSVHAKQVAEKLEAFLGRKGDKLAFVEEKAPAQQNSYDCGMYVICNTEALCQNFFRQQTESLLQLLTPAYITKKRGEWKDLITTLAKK
SENP8 block-2: inhibitors of human SENP8 protease; actives 0.64% (n = 360,000); recombinant SENP8, Nedd8 substrate fluorescence; inhibition, % at 20 µM; AID 602440; Q96LD8; in the data active = inhibition mostly above about 40%, no sharp cut-off; inactive = mostly below about 27%
SENP7 block: SENP7 protease inhibition; inhibition, % at 5 µM; actives 1.5% (n = 330,000); recombinant SENP7, Z-RLRGG-aminoluciferin luminescence, 40 min; AID 434973;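 active = inhibition above about 50% at the single test dose, limit read from the data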;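 note: plate controls were DMSO with enzyme for no effect and no enzyme buffer wells for full effect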
Target sequence (Q9BQF6 706-1050 limits assumed): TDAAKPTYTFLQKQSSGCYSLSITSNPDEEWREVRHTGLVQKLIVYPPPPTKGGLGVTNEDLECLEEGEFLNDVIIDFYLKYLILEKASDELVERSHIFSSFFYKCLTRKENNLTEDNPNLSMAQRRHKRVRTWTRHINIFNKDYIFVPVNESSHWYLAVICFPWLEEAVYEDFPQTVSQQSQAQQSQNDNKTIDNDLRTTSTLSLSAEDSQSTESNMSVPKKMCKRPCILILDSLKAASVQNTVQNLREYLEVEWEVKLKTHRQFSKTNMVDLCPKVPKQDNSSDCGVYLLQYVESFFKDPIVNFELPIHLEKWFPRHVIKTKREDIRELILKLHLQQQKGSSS
SENP6 block: blocks the human protease SENP6. inhibition, % at 10 µM. Recombinant SENP6 catalytic domain, aminoluciferin luminescence. Q9GZR1. actives 1.8% (n = 330,000). AID 2599;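 active = inhibition above about 50% at the single tested dose, limit read from the data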;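 note: plate controls were DMSO wells with enzyme for no effect and DMSO wells lacking enzyme for full effect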
PPC-1+TRAIL kill: kills PPC-1 cancer cells in the presence of TRAIL; PPC-1 cells + TRAIL, ATPLite viability luminescence; cell killing (% activity), % at 4 µM or 5 µM; actives 0.41% (n = 220,000); AID 1443;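 active = cell killing above 50% in the first pass at 4 µM, then a duplicate retest at 5 µM averaging 50% or more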;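 note: plate controls were cells with TRAIL plus DMSO for no effect and medium-only wells lacking cells for full effect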
TRAIL sens C8: caspase-8 TRAIL sensitization; NB7+C8 cells + TRAIL, ATPlite viability luminescence; inhibition (viability loss, TRAIL sensitization), % at 10 µM; actives 1% (n = 360,000); AID 624354;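 active = compounds causing at least 50% loss of cell viability in the single-dose screen, relative to plate controls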
SENP8 confirm: human SENP8 inhibition, confirmed | actives 40% (n = 6,200) | shares compounds with SENP7 block | inhibition, % at 12.5 µM | AID 488912 | Recombinant SENP8, Z-RLRGG-aminoluciferin luminescence, 60 min;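 active = mean inhibition across replicates above about 50%, limit read from the data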
SENP6 confirm: confirmation of human SENP6 protease inhibitors; shares compounds with SENP7 block; recombinant SENP6, Z-RLRGG-aminoluciferin luminescence; inhibition, % at 12.5 µM; actives 58% (n = 6,200); AID 488915
SENP7 confirm: human SENP7 inhibition, confirmed; shares compounds with SENP7 block; recombinant SENP7, Z-RLRGG-aminoluciferin luminescence, 40 min; actives 69% (n = 6,200); AID 488917; inhibition, % at 12.5 µM
Casp3 SENP sel: selectivity test for SENP inhibitors: human caspase-3 inhibition; shares compounds with SENP7 block; purified caspase-3, Z-DEVD-aminoluciferin luminescence, 60 min; inhibition, % at 12.5 µM; actives 60% (n = 6,200); AID 488918;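 active = mean inhibition above about 50%, limit read from the data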;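 note: plate controls were enzyme with DMSO for no effect and wells without caspase-3 for full effect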
Luc interf: luminescence interference (SENP counter-screen); shares compounds with SENP7 block; Pre-incubated SENP8/Z-RLRGG-aminoluciferin, luciferase luminescence interference; inhibition, % at 12.5 µM; actives 39% (n = 6,200); AID 488919;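 active = mean inhibition above about 50% when retested at one dose, limit read from the data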;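 note: plate controls were DMSO wells with completed reaction for no effect and substrate without enzyme for full effect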
An asterisk follows results filed as active; . = not tested or not shown. Sampled rows, rich in hits. Any-hit rate of the full collection: about 3%.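 Rule for the calls, unless noted: active = mean inhibition above about 50% in the one-dose retest (limit read from the data); inactive = the rest.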

SMILES	SENP8 block-1	SENP8 block-2	SENP7 block	SENP6 block	PPC-1+TRAIL kill	TRAIL sens C8	SENP8 confirm	SENP6 confirm	SENP7 confirm	Casp3 SENP sel	Luc interf
Cc1cc(C)nc(N2C(=O)CC(C(=O)O)NC2=NCCc2c[nH]c3ccccc23)n1 (centres undefined)	1	-4	3	-22	-16	-4	.	.	.	.	.
CCSc1nsc(NC(=O)Nc2ccccc2F)n1	36	11	50	65*	.	2	28	42	79*	48	15
CN=c1scc(-c2cccs2)n1/N=C/c1ccccc1O	94*	-40	95*	96*	74*	94*	50	94*	102*	94*	19
O=C(CNC(=O)N1CC(=O)Nc2ccccc21)NCc1ccccc1Cl	-4	7	8	1	.	11	.	.	.	.	.
COc1ccc(NC(=O)CSc2nc(C)c3c(c2C#N)CCCC3)cc1	-1	16	2	8	0	-16	.	.	.	.	.
O=C(O)c1ccc(N/N=C/c2ccc(OC(=O)c3cccc(Cl)c3)cc2)cc1	80*	3	12	6	8	-24	15	21	-3	20	6
O=C1CCCc2nc(N3CCc4ccccc43)ncc21	78*	-237	89*	91*	41	52*	12	24	35	26	30
Oc1cccc(/C=N/Nc2cc(N3CCCC3)nc(N3CCCC3)n2)c1	10	-27	51*	57*	15	-12	16	66*	27	4	11
COc1cc(NC(=O)c2cc(-c3ccc4c(c3)OCO4)on2)cc(OC)c1OC	6	5	2	-9	.	-3	.	.	.	.	.
Nc1nn(-c2cccc(F)n2)cc1-c1ccc(Cl)cc1	52*	-3	88*	62*	26	47	16	21	48	32	8
O=c1[nH]c(=O)n2ncnc2[nH]1	.	9	.	.	.	2	.	.	.	.	.
O=C1/C(=C\c2cccnc2)Sc2ccccc21	-2	-49	4	23	24	-12	.	.	.	.	.
O=C(OCc1ccccc1)N1CCC2CC1c1ccc(N3CCN(Cc4ccc5c(c4)OCO5)CC3)cc12 (centres undefined)	.	19	.	.	.	7	.	.	.	.	.
COc1ccc(C(=O)O/N=C(\N)c2ccc(Cl)cc2)cc1	45	18	68*	58*	.	23	45	42	84*	72*	42
CC1(C)Cc2c(cnn2-c2ccc(F)cc2)C(NC(=O)C2=NNC(=O)CC2)C1 (centres undefined)	-11	3	-3	-10	.	-16	.	.	.	.	.
Cc1cc2nc(-c3ccc[nH]c3=O)[nH]c2cc1C	92*	-286	97*	95*	.	90*	96*	97*	102*	98*	82*
Cc1ccc(-c2nc3sc4c(c3c(=O)n2N)CC(C)(C)OC4)cc1	3	-24	4	5	10	9	.	.	.	.	.
Cc1cnc(NC(=O)C2COc3ccccc3O2)s1 (centres undefined)	52*	6	65*	58*	12	19	69*	68*	89*	79*	73*
CCCNc1c(NC(=O)C2CCC(C)CC2)c(=O)oc2ccccc12 (centres undefined)	-7	10	5	-10	.	-18	.	.	.	.	.
O=C(CN1C(=O)NC2(CCCC2)C1=O)Nc1nc2c(F)cc(F)cc2s1	-1	-7	8	-1	.	6	.	.	.	.	.
COc1ccc(Nc2ccc3c(c2)=NC2(CCCCC2)[N+]=3[O-])cc1	36	81*	38	82*	-2	37	38	64*	31	7	2
Cc1csc(N/N=C/c2ccc(O)c([N+](=O)[O-])c2)n1	55*	12	25	69*	4	-2	12	89*	50	3	2
O=C(Nc1ccc(C(=O)N2CCCCC2)cc1)Nc1cccc(Cl)c1	27	8	73*	67*	.	4	-7	-6	-4	29	4
COc1cccc(NC(=O)c2ccccc2F)c1	49	-7	45	51*	.	37	25	19	67*	72*	53*
COc1ccc(S(=O)(=O)N2CCOCC2)cc1NC(=O)C1COc2ccccc2O1 (centres undefined)	0	9	-7	-1	.	16	.	.	.	.	.
SMILES	SENP8 block-1	SENP8 block-2	SENP7 block	SENP6 block	PPC-1+TRAIL kill	TRAIL sens C8	SENP8 confirm	SENP6 confirm	SENP7 confirm	Casp3 SENP sel	Luc interf
CCOc1ccc(/C(C)=N\NC(=O)Cc2ccccc2)cc1	7	29	-5	96*	.	-2	-2	-11	-6	-4	-8
O=C(N/N=C/C(Br)=C\c1ccccc1)c1ccco1	2	13	0	11	12	19	.	.	.	.	.
CCn1c(C)nc2cc(C(=O)NNC(=O)c3ccc(C)cc3)ccc21	4	-41	6	2	.	1	.	.	.	.	.
O=C(Oc1ccc(-c2ccccc2)cc1)N1CCCCC1	18	0	33	53*	-6	11	-4	-5	-6	-2	-4
Cc1cccc(NC(=O)c2ccc3c(Cl)c4c(nc3c2)CCCC4)n1	9	-3	87*	44	36	70*	-2	8	10	21	-4
COc1ccc(NC(=O)c2cc(-c3cccnc3)nc3ccc(C)cc23)cc1OC	.	12	.	.	3	11	.	.	.	.	.
Cc1cccc(C(=O)O/N=C2\CCSc3ccc(C)cc32)c1	0	-37	1	13	-12	1	.	.	.	.	.
CCC(C)NC(=O)Cn1cc(S(=O)(=O)N2CCN(c3ccccc3F)CC2)c2ccccc2c1=O (centres undefined)	4	-7	7	-6	14	-8	.	.	.	.	.
CC(C)(C)c1cc[n+](C2=C([O-])c3ccccc3C(=O)/C2=N\S(=O)(=O)c2cccs2)cc1	51*	106*	35	66*	14	54*	51*	75*	39	6	-3
O=c1c2c3c(sc2nc2n1CCCCC2)CCCCC3	16	6	-3	26	-4	20	.	.	.	.	.
Cc1cccn2cc(-c3ccc(F)cc3)nc12	78*	-113	91*	93*	4	19	12	87*	99*	90*	82*
